Laboratory results reported in the supplement of paper PMC6555819.

Tests used:
Assay in all cases: PBM binding z-score (relative to random genomic background probes); higher = stronger binding; sequences stand for … in GC…GCGATTGACAGCGTAGAATGAAGG
[1] = test system: FXR:RXRa (NR concentration 270 nM, RXRa partner concentration 90 nM)
How it was run: (§1)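 For binding z-scores, the reference was random background probes on custom Agilent 4×180K protein-binding microarrays. These arrays were incubated 1 h with ligand-free nuclear receptor dimers in PBS pH 7.4, 2% milk, 0.02% Triton X-100, 1 mM DTT, 0.2 mg/mL BSA and 0.4 mg/ml salmon testes DNA. Fluorescence was scanned after antibody detection of each partner (one per run) and regression-normalized.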

[2] = test system: LXRa:RXRa (NR concentration 270 nM, RXRa partner concentration 90 nM)
How it was run: as §1

[3] = test system: LXRa homodimer (NR concentration 270 nM)
How it was run: as §1

[4] = test system: LXRb:RXRa (NR concentration 270 nM, RXRa partner concentration 90 nM)
How it was run: as §1

[5] = test system: LXRb homodimer (NR concentration 270 nM)
How it was run: as §1

[6] = test system: PPARa:RXRa (NR concentration 270 nM, RXRa partner concentration 90 nM)
How it was run: as §1

[7] = test system: PPARg:RXRa (NR concentration 180 nM, RXRa partner concentration 90 nM)
How it was run: as §1

[8] = test system: PPARg:RXRa 270nM:90nM, anti-RXR (NR concentration 270 nM, RXRa partner concentration 90 nM)
How it was run: as §1

[9] = test system: PPARg:RXRa 30nM:10nM, anti-RXR (NR concentration 30 nM, RXRa partner concentration 10 nM)
How it was run: as §1

[10] = test system: PPARg:RXRa 90nM:30nM, anti-RXR (NR concentration 90 nM, RXRa partner concentration 30 nM)
How it was run: as §1

[11] = test system: PPARg:RXRa DBDmut IVT, anti-RXR (DBD mutation: RXRa K156A/R161A, NR concentration 270 nM, RXRa partner concentration 90 nM)
How it was run: as §1

[12] = test system: PPARg:RXRa IVT, anti-PPARg (NR concentration 270 nM, RXRa partner concentration 90 nM)
How it was run: as §1

[13] = test system: PPARg DBDmut:RXRa IVT, anti-PPARg (DBD mutation: PPARg1 K132A/R137A, NR concentration 270 nM, RXRa partner concentration 90 nM)
How it was run: as §1

[14] = test system: PPARg DBDmut IVT, anti-PPARg (DBD mutation: PPARg1 K132A/R137A, NR concentration 270 nM)
How it was run: as §1

[15] = test system: PPARg homodimer (NR concentration 180 nM)
How it was run: as §1

[16] = test system: PXR:RXRa (NR concentration 270 nM, RXRa partner concentration 90 nM)
How it was run: as §1

[17] = test system: PXR homodimer (NR concentration 270 nM)
How it was run: as §1

[18] = test system: RARa:RXR (NR concentration 270 nM, RXRa partner concentration 90 nM)
How it was run: as §1

[19] = test system: RARa homodimer (NR concentration 270 nM)
How it was run: as §1

[20] = test system: RARb:RXRa (NR concentration 270 nM, RXRa partner concentration 90 nM)
How it was run: as §1

Sequence	PBM binding z-score [1]	PBM binding z-score [2]	PBM binding z-score [3]	PBM binding z-score [4]	PBM binding z-score [5]	PBM binding z-score [6]	PBM binding z-score [7]	PBM binding z-score [8]	PBM binding z-score [9]	PBM binding z-score [10]	PBM binding z-score [11]	PBM binding z-score [12]	PBM binding z-score [13]	PBM binding z-score [14]	PBM binding z-score [15]	PBM binding z-score [16]	PBM binding z-score [17]	PBM binding z-score [18]	PBM binding z-score [19]	PBM binding z-score [20]
CTACCAAGGGGAACAAGGTCGTTGATTACTATTC	0.208	0.398	0.166	1.28	-0.298	1.24	0.284	0.325	0.0626	0.258	0.796	0.857	-0.93	0.266	0.795	1.46	1.29	1.16	-0.123	0.601
CGTCCAAGGTCAGCAGGTCAGTCAAAGCGACGTG	5.86	4.15	0.724	3.27	-0.456	4.84	4.14	4.59	0.878	3.11	2.82	3.69	0.0784	-0.246	3.64	3.71	0.514	4.81	0.95	5.08
GCTGCTAGGTCAACTGATGGGCAGCTAAAGCTCG	3.7	2.69	-0.419	1.48	-0.413	3.25	2.39	3.09	0.29	1.62	4.79	4	-0.683	-0.478	0.434	1.1	-0.949	1.93	-0.663	4.1
CCGCGTAGGTTATGGGGCATTCAGGCAACGGTGA	0.332	0.33	-0.277	0.756	-0.566	1.43	0.613	1.17	-0.391	0.458	0.695	0.593	-1.12	-0.878	0.303	-0.0775	-0.606	0.609	0.000588	0.985
CCTTACGGGTCAAGGTTATGGCACGGGTGGTACG	5.49	3.7	0.0981	2.81	-0.233	4.86	4.26	4.73	1.8	3.51	1.51	3.59	-0.207	-0.604	1.88	3.27	0.134	4.13	1.04	4.04
GCTGCTAGGTCAGGTTGGTCAGTTAACGGGTACG	1.25	0.792	0.267	0.719	0.0842	1.6	0.425	0.836	-0.54	-0.0172	2.8	2.15	-1	-0.445	0.781	0.391	0.149	0.719	-0.401	3.21
ATATGTAGGTTACACCCGGGTCATTCAGGCTATG	2.03	4.01	1.46	3.12	0.769	4.84	6.51	5.36	3.01	4.69	7.06	7.68	2.55	1.68	1.71	3.62	1.57	3.89	0.619	2.35
AGAATGAGGATATACGTAGATCAGGGAAGAAAGT	-0.224	-0.666	-0.354	-0.479	-0.429	-0.509	0.977	-0.177	0.217	-0.000713	-0.138	-0.218	0.0706	0.805	0.0264	-0.403	-0.147	-0.363	0.32	-0.448
CCTACTGGGCCAAAAGGGTCATTGATGCCGATAA	2.19	2.17	0.372	2.58	-0.642	3.78	3.54	4.35	1.7	3.87	4.13	3.9	-0.517	-1.13	2.18	3.16	0.631	3.57	-0.0364	2.74
AGAACGAGGGCACGCTGAGTTAATAGCAGAGTAG	0.956	0.697	-0.612	0.378	-1.03	1.99	2.22	1.65	0.0968	1.08	4.13	3.9	-0.114	0.0711	0.0693	1.38	-0.237	0.718	-0.564	2.52
TAGGCTAGGTCATGCGGGCCAGTATAGTGTCGGC	3.97	2.69	0.422	1.26	0.000142	3.1	2.29	2.28	0.305	1.33	2.31	2.92	0.345	0.348	1.24	1.21	-0.485	2.05	0.442	3.84
ACTATTAGTTGAGACGAGAGCAACCGATAGGTTG	-0.0812	-0.233	-0.161	-0.216	0.14	-0.533	0.493	-0.133	0.37	0.081	-0.112	-0.0541	0.442	0.157	0.139	-0.467	-0.273	-0.313	0.747	-0.263
TCATATAGGTACAAGGTGAAAGTCGGTGTGGTAA	0.883	1.08	0.335	1.18	0.0749	3.3	4.66	5.75	5.85	6.21	3.23	2.75	0.878	0.815	1.21	0.845	0.358	1.25	1.19	1.12
AGTCAAAGTTCAGGCCGAGGTAACGTAAAGCACG	4.1	4.03	1.27	1.71	0.0903	3.25	4.14	5.07	1.71	4.1	-0.249	1.8	0.687	0.000554	2.4	3.17	1.77	3	0.163	4.4
AGAATGAGGGTATACGTAGATCAGGGAAGAAAGT	0.101	0.0157	-0.0552	-0.0551	-0.229	0.333	0.755	0.72	0.337	0.51	2.6	0.629	0.622	0.525	0.231	0.14	0.655	0.0305	-0.0376	0.267
TCTGCTAGGTCCGTTGGTCAGCTAACGAGCTGCC	-0.505	-0.6	-1.09	-0.828	-0.736	-0.336	-1.2	-0.0919	0.802	0.586	0.439	-0.053	-0.86	0.217	-1.34	-0.511	-1.26	-0.446	-1.4	-0.0528
CTCGAATGGTCGTGCTCAGGTGAGTATACCAAAC	-0.179	-0.419	-0.51	-0.227	-0.231	-0.0651	-0.329	-0.395	-0.488	-0.372	-0.307	0.137	-1.36	0.0362	-1	-0.335	-0.382	0.107	0.169	0.0892
CCTAGTTGGTCAAGGTCAGACACGCTATAGGTAC	2.19	2.38	1.11	2.12	0.541	2.78	1.85	2.26	0.813	1.73	1.83	2.54	0.343	0.91	2.01	2.52	1.51	2.45	2.36	3.6
GGAACGAGGGCAAAGTTGATAGCGTCTGTCGACG	1.43	1.07	-0.457	0.901	-0.56	4.27	7.58	7.44	6.55	7.74	4.61	4.26	0.324	-0.0322	0.905	1.2	-0.0837	1.7	-0.604	2.48
TCGAGTAGGTTAGTCGGGGCAATCAGCCAACATA	0.297	-0.165	-0.263	0.224	-1.01	0.796	0.0628	0.946	1.01	0.797	2.37	2.34	-0.202	-1.1	-0.0632	0.138	-0.459	0.453	-0.959	0.473
TCATATAGGTAAAAGGTGAAGGTCGGTGTGGTAA	1.92	1.85	0.375	2.08	0.359	5.23	9.08	8.43	8.12	8.44	5.58	5.14	1.14	0.439	1.92	2.15	1.34	3.07	1.51	2.28
AGTTAAAGTTCAGGACGAGGTAACGTAAAGCACG	3.69	3.97	1.7	1.91	0.474	2.83	2.49	3.2	1.18	2.14	-0.314	1.18	0.861	1.1	2.09	2.95	1.51	2.66	0.705	4.06
TTACCACGGTGAAGGTCGTTGATCCCTCTGTAGA	1.28	1.71	0.151	1.26	-0.41	1.57	0.322	1.94	0.678	1.24	0.157	1.1	-0.118	-0.0664	0.191	1.13	0.169	1.59	-0.497	1.17
TGAATGAGGTTAGAGATCAGGGAACGTGGCGTCG	0.893	0.556	-0.223	0.296	0.27	2.47	2.82	4.06	2.73	4.07	0.771	2.14	0.576	0.367	0.476	0.397	-0.359	1.29	-0.00359	1.3
TCATATAGGTAAAGGTGAAAGACGAACGATATGA	1.12	1.17	-0.192	1.28	0.0599	3.09	4.19	4.4	4.5	4.66	3.92	4.19	2	1.64	1.19	0.767	-0.0893	1.22	0.159	1.85
TATACAGGGTCGAAGGCCAGAGTACGAATGTCGA	1.27	1.32	-0.263	1.01	0.799	2.44	2.45	3.28	1.28	2.65	-0.348	1.5	1.05	0.465	0.74	1.01	-0.0237	1.61	-0.116	1.75
CCTACTGGGCCAAAAAGGTCATAGATGCCGATAA	3.54	4.14	2.44	4.1	-0.00458	5.14	3.89	4.29	1.84	3.55	3.18	4.3	0.551	-0.44	3.27	4.51	1.73	5.33	1.49	3.98
CGAACTAGGTCATACAGGACAGTGAATACATTGA	3.71	2.61	0.562	1.97	0.184	4.67	7.62	6.24	3.84	5.74	8.15	8.47	4.73	2	1.93	1.48	0.551	2	0.758	3.5
